Sampled rows, rich in hits. Any-hit rate of the full collection: about 1.1%.
SRC1 inh: inhibits human SRC1 coactivator | Q15788 | HEK293 GAL4-SRC1 luciferase reporter, luminescence | inhibition, % at 3.6 µM | actives 0.12% (n = 360,000);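 active means inhibition above the campaign mean plus 3 SD, with each screening campaign given its own cutoff, cut at about 60% in these data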;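 further: 0% = DMSO treated cells and 100% = gossypol at 36 µM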
NR5A2 inv ag: inverse agonists of human LRH-1 (NR5A2) | O00482 | HEK293T StAR-luciferase reporter, LRH-1 transfected, 24 h | inhibition, % at 3.6 µM | actives 0.13% (n = 360,000) | AID 602396;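 active means inhibition above the mean inhibition of all tested compounds plus 3 SD, cut at about 73% in these data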;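 further: 0% = DMSO wells and 100% = reporter-only cells lacking LRH-1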
SRC3 inh: inhibits human SRC3 coactivator; Q9Y6Q9; HEK293 GAL4-SRC3 luciferase reporter, luminescence; inhibition, % at 3.6 µM; actives 0.17% (n = 360,000);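 active means inhibition above a per-campaign cutoff, the mean of all compounds plus 3 SD, cut at about 60% in these data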;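 further: 0% = DMSO-treated cells and 100% = gossypol-treated cells at 36 µM; higher means less SRC3-driven luciferase light from the GAL4 reporter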
SRC2 inh: inhibits human steroid receptor coactivator 2; HEK293 GAL4-SRC2 luciferase reporter, luminescence; inhibition, % at 9 µM; actives 0.17% (n = 370,000);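 active means inhibition above the mean inhibition of all tested compounds plus 3 SD, set per campaign, cut at about 52% in these data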;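 further: 0% = DMSO treated cells and 100% = cells given Gossypol at 36 µM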
Target sequence (Q15596 whole entry, looked up, the tested form may be a part): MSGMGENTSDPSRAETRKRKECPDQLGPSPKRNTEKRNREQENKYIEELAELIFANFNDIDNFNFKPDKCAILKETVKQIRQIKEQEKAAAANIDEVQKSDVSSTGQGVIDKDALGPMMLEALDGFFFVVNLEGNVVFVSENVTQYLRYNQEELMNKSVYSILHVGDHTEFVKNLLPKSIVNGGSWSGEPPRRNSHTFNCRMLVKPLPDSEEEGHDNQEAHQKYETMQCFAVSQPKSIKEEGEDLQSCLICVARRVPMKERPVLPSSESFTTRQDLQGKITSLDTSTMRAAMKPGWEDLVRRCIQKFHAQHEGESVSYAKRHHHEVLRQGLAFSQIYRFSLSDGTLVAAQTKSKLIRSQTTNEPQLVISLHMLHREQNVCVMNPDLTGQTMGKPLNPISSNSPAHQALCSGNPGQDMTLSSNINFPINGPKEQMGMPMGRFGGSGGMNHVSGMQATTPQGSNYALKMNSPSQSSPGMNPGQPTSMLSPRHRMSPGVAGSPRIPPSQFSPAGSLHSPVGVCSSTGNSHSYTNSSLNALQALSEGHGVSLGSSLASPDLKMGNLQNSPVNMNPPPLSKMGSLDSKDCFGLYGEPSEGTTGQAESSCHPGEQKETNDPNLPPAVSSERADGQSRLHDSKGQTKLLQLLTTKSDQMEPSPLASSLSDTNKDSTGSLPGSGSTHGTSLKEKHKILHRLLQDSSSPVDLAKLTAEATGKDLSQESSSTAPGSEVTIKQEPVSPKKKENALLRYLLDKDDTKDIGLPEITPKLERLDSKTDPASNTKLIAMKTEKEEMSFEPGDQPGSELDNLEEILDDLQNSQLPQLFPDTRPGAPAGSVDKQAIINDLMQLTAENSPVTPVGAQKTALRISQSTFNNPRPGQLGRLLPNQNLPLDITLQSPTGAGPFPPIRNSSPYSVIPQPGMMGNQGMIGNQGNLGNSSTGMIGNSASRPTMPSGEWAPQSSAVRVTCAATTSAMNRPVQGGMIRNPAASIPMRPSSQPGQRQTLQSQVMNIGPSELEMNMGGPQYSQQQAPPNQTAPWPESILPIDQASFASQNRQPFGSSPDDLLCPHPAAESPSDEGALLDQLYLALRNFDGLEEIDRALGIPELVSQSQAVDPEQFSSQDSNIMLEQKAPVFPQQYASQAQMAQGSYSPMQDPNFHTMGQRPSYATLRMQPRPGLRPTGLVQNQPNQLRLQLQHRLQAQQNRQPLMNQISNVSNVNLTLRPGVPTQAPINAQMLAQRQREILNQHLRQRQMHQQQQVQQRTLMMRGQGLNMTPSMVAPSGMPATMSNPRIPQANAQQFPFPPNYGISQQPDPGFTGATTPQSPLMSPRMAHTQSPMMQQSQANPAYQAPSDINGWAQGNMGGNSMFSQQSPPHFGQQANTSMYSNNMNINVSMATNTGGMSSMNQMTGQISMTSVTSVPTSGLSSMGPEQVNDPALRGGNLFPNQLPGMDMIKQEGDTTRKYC
Gli-Sufu block: Gli-Sufu pathway antagonism | actives 0.74% (n = 340,000) | inhibition, % at 5 µM | Sufu-KO-LIGHT fibroblasts, Gli luciferase reporter luminescence | AID 588413;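 active means inhibition above about 55%, limit read from the data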;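 further: 0% = DMSO-treated cells and 100% = wells with medium but no cells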
Shn3 3UTR inh: reduces Shn3 3'UTR luciferase signal in osteoblasts; Clone20 osteoblast Shn3 3'UTR firefly luciferase, 24 h; inhibition, % at 12.5 µM; actives 0.52% (n = 360,000); AID 588674;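 active means mean inhibition of at least 75% with every replicate also reaching 75%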;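 further: 0% = median of neutral control wells and 100% = pilot-screen positive control compound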
Gli-Sufu confirm: confirmation of Gli-SUFU pathway antagonists; shares compounds with Gli-Sufu block; Sufu-KO-LIGHT cells, Gli luciferase reporter, luminescence; inhibition, % at 5 µM; actives 40% (n = 2,500); AID 602428;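 active means mean inhibition at 5 µM reaching about 45%, limit read from the data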;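 further: plate controls were DMSO-treated cells for no effect and wells lacking cells for full effect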
Gli cytotox: cytotoxicity counter-screen for Gli-SUFU antagonists. shares compounds with Gli-Sufu block. Sufu-KO-LIGHT cells cytotoxicity, ATP luminescence. cytotoxicity, % at 5 µM. actives 32% (n = 2,500). AID 651994;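 active means mean cytotoxicity at 5 µM above about 25%, limit read from the data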;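 further: cells exposed to compound overnight for roughly 16 to 18 hours; plate controls were DMSO wells with cells for no effect and medium without cells for full effect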
Wnt3a counter: inhibits Wnt3a reporter, counter-screen for Gli-SUFU antagonists; Wnt-LIGHT cells, Wnt3a-driven luciferase reporter, luminescence; actives 20% (n = 2,500); shares compounds with Gli-Sufu block; AID 651995; inhibition, % at 6.25 µM;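 active means mean inhibition above about 25%, limit read from the data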
Starred values were filed as active, the others as inactive; ? = inconclusive; / = no result shown.

SMILES | SRC1 inh | NR5A2 inv ag | SRC3 inh | SRC2 inh | Gli-Sufu block | Shn3 3UTR inh | Gli-Sufu confirm | Gli cytotox | Wnt3a counter
COCCCN1C(=O)[C@H](CC(=O)NCCCCc2ccccc2)[C@]2(C(=O)OC)CCCCC=C12 | / | / | / | -6.5 | / | / | / | / | /
Cc1cc(C)nc(SCC(=O)Nc2ccc(N3CCOCC3)c(Cl)c2)n1 | 8.3 | 59.2 | 8.0 | 7.8 | 53.3 | ? | 45.1* | 21.0 | -24.0
COc1ccccc1NC(=O)C(=O)N/N=C(\C)CC(=O)Nc1ccccn1 | -10.3 | -14.3 | 5.2 | -30.2 | / | -0.6 | / | / | /
COc1ccc(OC)c(NC(=O)C2CCCN(S(=O)(=O)c3c(C)noc3C)C2)c1 (stereo unspecified) | 16.0 | 10.4 | 19.4 | 0.2 | 3.1 | 5.0 | / | / | /
O=C(CCCn1nnnc1CN1CCOCC1)N1CCC(c2ccc(F)cc2)C1 (stereo unspecified) | 0.9 | -17.7 | -6.8 | -13.2 | 97.1* | 3.1 | 21.3 | 10.4 | -26.7
Cc1cc(N2CCN(c3nc4ccccc4s3)CC2)n2ncnc2n1 | 15.8 | 43.5 | 19.3 | -13.9 | 71.2* | 51.3 | 66.1* | 38.5* | -18.8
CC1CCN(c2c(NCc3ccc(C(=O)N4CCN(C5CCCCC5)CC4)cc3)c(=O)c2=O)CC1 | -13.5 | -6.9 | 0.1 | -7.2 | 4.7 | 17.9 | / | / | /
COc1ccc(CCNc2ncnc3sccc23)cc1OC | 13.0 | 35.9 | 34.1 | 25.1 | 75.0* | 90.6* | 79.7* | 43.1* | 41.3*
O=C(Cc1ccccc1F)Nc1nc2ccccc2[nH]1 | -6.3 | -46.2 | -14.5 | -11.3 | 66.6* | -10.2 | 12.0 | 8.2 | -34.3
CCOC(=O)[C@]12CCCC=C1N(CCCOC)C(=O)[C@@H]2CC(=O)NCc1cccc(C(F)(F)F)c1 | / | / | / | 3.6 | / | / | / | / | /
Cc1ccc(S(=O)(=O)Nc2ccccc2-c2ccccc2NS(=O)(=O)c2ccc(C)cc2)cc1 | 1.5 | -12.6 | 9.3 | 12.2 | -2.0 | -3.9 | / | / | /
Cc1cnn(-c2ccccc2)c1NC(=O)COCc1ccccc1 | / | / | / | 0.2 | / | / | / | / | /
CC(C)COc1ccc(C/C(N)=N/n2cnnc2)cc1 | -40.7 | 8.0 | 22.3 | 35.2 | 62.2* | 79.0 | 46.4* | 20.2 | 26.3*
CC(C)[C@@H]1CC[C@@H](C)C[C@H]1OC(=O)C[n+]1cc(-c2ccc(Cl)cc2)n2c1CCCCC2 | 11.2 | 23.4 | 36.9 | 9.3 | 66.0* | 79.2 | 77.2* | 34.8* | -32.5
CC(=O)C1(C(=O)NC2CCCC2)CC(c2ccccn2)=NO1 (stereo unspecified) | / | / | / | -1.1 | / | / | / | / | /
CCN(CC)S(=O)(=O)c1ccc(C)c(NC(=S)N2CCN(C/C=C/c3ccccc3)CC2)c1 | 11.8 | 17.3 | 22.5 | 12.5 | 65.7* | 88.0* | 39.4 | 31.2* | -8.0
Cc1ccc(Cn2cc(CN(C3CC3)S(=O)(=O)c3ccccc3Br)nn2)cc1 | / | / | / | 3.5 | / | / | / | / | /
CCCCCCCCNS(=O)(=O)CC1NCc2cc(F)ccc21 (stereo unspecified) | / | / | / | -17.7 | / | / | / | / | /
CS(=O)(=O)N1CCCC(C(=O)N2CCc3ccccc3C2)C1 (stereo unspecified) | -32.9 | -11.2 | -2.3 | 5.4 | 54.6 | -15.3 | 19.9 | 11.8 | -29.1
CCc1[nH]c(=S)c(C#N)c2c1CCCC2 | -8.8 | 7.0 | 12.4 | 2.1 | -1.8 | 4.8 | / | / | /
Cc1cccc(N2CCN(C(=O)CN3CCOc4ccccc43)CC2C)c1 (stereo unspecified) | 7.8 | 5.3 | 11.6 | 15.6 | 31.5 | -6.5 | / | / | /
N#CCC[C@H]1CC[C@]2(CCCN(S(=O)(=O)c3ccccc3)C2)O1 | / | / | / | -10.9 | / | / | / | / | /
CCCCn1c(CN(C)Cc2ccccc2)nc2c1c(=O)n(C)c(=O)n2C | 1.7 | 24.8 | 30.9 | -2.5 | 60.2* | 87.2* | 52.4* | 20.1 | 22.0
CCOc1cc(/C=C2/NC(=O)N(Cc3ccccc3F)C2=O)ccc1O | -21.6 | -56.0 | -37.5 | 35.4 | 74.3* | 41.6 | 70.5* | 19.3 | 45.4*
O=C(COc1ccc2ccccc2c1)NNC(=O)Cc1ccccc1 | -20.7 | -3.1 | 0.3 | 8.3 | -0.3 | -4.7 | / | / | /
SMILES | SRC1 inh | NR5A2 inv ag | SRC3 inh | SRC2 inh | Gli-Sufu block | Shn3 3UTR inh | Gli-Sufu confirm | Gli cytotox | Wnt3a counter
COc1cccc(OC)c1/C(O)=C(\C#N)c1nc2ccccc2[nH]1 | 1.0 | 29.3 | -14.7 | 6.0 | 51.4 | 15.3 | 19.1 | 22.1 | -7.3
OC(c1ccccc1)(c1ccccc1)C1CCN(CCCNc2ccc(Cl)cc2Cl)CC1 | / | / | / | -24.6 | / | / | / | / | /
CC(C)[C@H](N)C(=O)N1CCC[C@@H]1C(=O)N1CCC2CCN(S(=O)(=O)c3ccccc3)CC21 (stereo partly specified) | / | / | / | -1.9 | / | / | / | / | /
CC(=O)N1c2ccc(S(=O)(=O)N3CCC(C(=O)Nc4cccc(C)c4)CC3)cc2CC1C (stereo unspecified) | 6.5 | -10.3 | 0.8 | -7.9 | 4.9 | 65.0 | / | / | /
Cc1nc2ccc(S(=O)(=O)NCC(=O)NCCN3CCCCCC3)cc2s1 | -10.8 | 7.3 | 3.2 | 6.7 | 83.0* | -15.5 | 21.9 | 5.0 | 0.9
COc1ccc(C(C(=O)N(C)C2CCCC2)N(Cc2ccc(F)cc2)C(=O)c2sccc2Cl)cc1OC (stereo unspecified) | / | / | / | -9.2 | / | / | / | / | /
O=C(CSc1nc2ccccc2[nH]1)NN=Cc1c(F)cccc1Cl | / | / | / | -1.6 | / | / | / | / | /
CC(=O)c1ccc(N2CCN(C(=O)C3CCN(S(=O)(=O)c4ccc5c(c4)CC(C)N5C(C)=O)CC3)CC2)cc1 (stereo unspecified) | -5.7 | 21.1 | -0.8 | 1.1 | 27.1 | 42.1 | / | / | /
COc1ccc(-c2cn(-c3ccc(Cl)cc3)c3[n+]2CCCCC3)cc1 | -6.1 | -5.5 | 20.1 | -9.9 | 80.5* | 62.4 | 78.5* | 31.0* | 20.3
Cn1c(C(=O)O)c(CC(=O)Nc2ccc3c(c2)OCCO3)c2ccccc21 | 28.8 | 28.6 | 40.2 | 27.0 | 41.3 | / | / | / | /
CCc1ccccc1Nc1ncnc2ccccc12 | -20.3 | 15.6 | -12.5 | 6.9 | / | 17.8 | / | / | /
CCOC(=O)CNC(=O)CSc1nnc(-c2ccc(C(C)(C)C)cc2)n1-c1ccc(Cl)cc1 | / | / | / | -7.0 | / | / | / | / | /
COc1ccc(CNc2nc3ccccc3n2CCN2CCCCC2)cc1 | -21.4 | -30.1 | -2.8 | -11.0 | 35.3 | 38.4 | / | / | /
CCCCCSc1nncc(=O)[nH]1 | 8.3 | -0.8 | 12.5 | 5.1 | 1.1 | -5.4 | / | / | /
O=C(c1ccc(S(=O)(=O)N2CCCC2)cc1)N1CCCCCC1 | -6.5 | 18.1 | 6.1 | -4.4 | 5.4 | 8.4 | / | / | /
COc1cccc(CN2CC(C(=O)NCCOc3ccccc3F)CCC2=O)c1 (stereo unspecified) | 5.3 | -11.1 | -2.0 | -0.2 | 59.5* | 16.7 | 35.8 | 15.4 | -39.0

Assay outcomes from PubChem BioAssay.
